Only a sample is shown.
aSyn 5UTR act: Activators via SNCA 5'UTR binding, MLPCN | alpha-synuclein 5'UTR reporter, activators screen | activity score, % (tested at 7.5 µM), hits read low | 300,000 tested, 7.1% active | AID 1814, 2009; in the data active means activity score below about -60%
* hit, by the source's call.

For Cc1nn(CC(C)C)c(Cl)c1C(=O)NC1CCC(C)CC1 (centres undefined) the results were aSyn 5UTR act -123*.
For N#Cc1ccccc1NC(=O)CN1CC=C(c2ccccc2)CC1 the results were aSyn 5UTR act -63*.
`CCCCN=C[C@]12CCC(O)CC1(O)CCC1[C@@H]2CC[C@]2(C)[C@H](C3C=CC(=O)O3)CCC12O` (some centres undefined) gave aSyn 5UTR act 96.
CCCCCCCSc1cc(OC)c(CCN(C)C)cc1OC was read as aSyn 5UTR act 58.
For N#Cc1cc2c(nc1SCC(=O)Nc1cc(Cl)ccc1Cl)C1CCN2CC1 the results were aSyn 5UTR act -140*.

Source: PubChem (Broad Institute)
